Screening results: PubChem, several laboratories
tim23-1 inh = inhibits growth of tim23-1 mutant yeast | S. cerevisiae tim23-1 growth, BacTiter-Glo luminescence, 24 h | inhibition, % at 20 µM | 1.3% of 330,000 active;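 active = growth inhibition of the mutant yeast at or above 50%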;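 note: temperature-sensitive mutant grown at 25 °C; plate controls were DMSO-treated mutant yeast for no effect and medium wells lacking yeast for full effect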
TIM10 inh = growth inhibitors of TIM10 yeast strain; S. cerevisiae TIM10 strain growth, BacTiter-Glo luminescence, 24 h; inhibition, % at 10 µM; 1.4% of 330,000 active;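 active = inhibition of 40% or more at the single tested concentration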;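 note: wild-type TIM10 isogenic control strain grown at permissive 25 °C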
SKKanGAS inh = SKKanGAS growth inhibition | S. pyogenes SKKanGAS, kanamycin growth, BacTiter-Glo, 6 h | 1.3% of 300,000 active | inhibition, % at 7.5 µM;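 active = mean replicate score, as percent of positive control median, at least 50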;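 note: strain carries kanamycin resistance gene driven by streptokinase promoter and grows in 40 µg/ml kanamycin; loss of luminescence reflects streptokinase promoter inhibition or plain growth inhibition; 0% = median of DMSO wells and 100% = positive control at its reference dose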
NLRP3 yeast inh = blocks the NALP3 inflammasome reconstituted in yeast. Yeast reconstituted NLRP3/ASC/caspase-1, beta-gal luminescence, 24 h. inhibition, % at 10 µM. 0.39% of 330,000 active;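 active = inhibition of 50% or more; inactive = inhibition below 50%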;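 note: plate controls were induced DMSO wells for no effect and uninduced yeast grown without galactose for full effect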
tim10-1 inh = inhibits growth of tim10-1 mutant yeast; S. cerevisiae tim10-1 ts strain growth, BacTiter-Glo, 24 h; inhibition, % at 20 µM; 2.2% of 330,000 active; AID 463190;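 active = inhibition of at least 40%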;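 note: mutant grown at 25 °C; 0% = DMSO wells with yeast and 100% = wells holding no yeast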
PfHsp90 set2 = reduces growth (ATP signal) of yeast expressing P. falciparum Hsp90. S. cerevisiae expressing PfHsp90, BacTiter-Glo ATP, 48 h; yeast lacking PDR1 and PDR3 efflux regulators. inhibition, % at 9.4 µM. 0.32% of 310,000 active. AID 504621;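 active = every replicate shows inhibition above about 80%, whatever the replicate mean, limit read from the data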;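 note: 0% = DMSO neutral controls and 100% = 20 µM radicicol positive controls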
Numbers without * were called inactive; / = no result shown. This is a sample that favours compounds with a hit; in the whole collection about 4.5% have one here.

SMILES	tim23-1 inh	TIM10 inh	SKKanGAS inh	NLRP3 yeast inh	tim10-1 inh	PfHsp90 set2
COc1ccc(O)c(/C=N/Nc2nc(Nc3ccccc3)nc(-n3nc(C)cc3C)n2)c1	31.9	29.5	103.0*	36.2	35.8	-65.6
COc1cc(-c2nc3c4ccccc4nc(=S)n3[nH]2)cc(OC)c1OC	-3.5	1.4	33.6	29.0	-11.4	0.2
Cc1ccc(-c2csc(Cc3nc(-c4ccc5c(c4)CCC(=O)N5)cs3)n2)cc1	-2.2	-3.4	70.7*	20.8	-11.2	-11.5
CC(=O)NS(=O)(=O)c1ccc(N=c2ssc3c2-c2cc(C)c(C)cc2NC3(C)C)cc1	-0.1	6.9	39.1	3.9	4.9	-37.0
Cc1cc(C)c2ccc(N)nc2c1O	-0.4	14.8	98.6*	3.8	24.5	-19.0
Cc1ccc(NC(=O)Nc2nc3ccccc3s2)cc1NC(=O)Nc1nc2ccccc2s1	23.0	25.0	75.8*	2.0	13.4	7.5
CC1CC(=O)c2c(cc3c(-c4c(O)cc(O)c5c(O)c6c(cc45)OC(C)CC6=O)c(O)cc(O)c3c2O)O1 (stereo not given)	22.2	-2.5	107.4*	24.1	11.9	13.0
CC1CCN(C(=O)COc2ccc3ccccc3c2Br)CC1	42.2	-28.0	9.3	25.6	6.1	/
Cc1ccccc1NC(=O)Cc1nnc(SCC(=O)N2CCOCC2)n1C	-10.0	6.2	-4.0	10.1	-5.0	3.5
COc1cc(NC(=S)N2CCc3ccccc3C2)cc(OC)c1	29.5	37.7	0.9	15.4	33.9	9.2
O=C1C2=C(NC(=S)NC2c2ccc(Cl)cc2)NC(c2ccc(Cl)cc2)N1c1ccc(Cl)cc1 (stereo not given)	44.8	35.2	105.1*	15.2	33.8	-39.1
O=C(Nc1ccc(F)c(Cl)c1)Nc1csc2ccccc12	-9.6	-10.4	94.6*	49.8	0.0	5.1
CC1CCC2(CC1)NC(=O)N(CC(=O)c1ccc(CNC(=O)C(C)(C)C)s1)C2=O (stereo not given)	-7.9	9.3	/	3.7	-11.3	/
Cc1ccc(C)c(NC(=O)CCC(=O)NN=C2CCCC2)c1	-14.9	-1.3	/	5.5	-21.4	-27.8
NS(=O)(=O)c1ccc(NC(=S)NCCc2ccccc2)cc1	-0.9	-5.4	2.5	15.5	-1.2	-4.5
O=c1cc(O)nc(SCc2ccc(Cl)cc2)[nH]1	5.5	6.0	103.8*	-9.1	-0.3	/
Cc1ccc(NC(=O)c2cc(S(=O)(=O)NCCc3ccccc3)ccc2F)cc1Cl	39.6	33.2	42.6	21.4	31.6	-5.2
Cc1nc(C)c(C(=O)N/N=C/c2c[nH]c3ccccc23)s1	-5.6	7.8	7.8	10.3	19.4	13.2
O=C(O)CCCNc1cc(N2CCN(C(=O)c3ccco3)CC2)c2noc3c2c1C(=O)c1ccccc1-3	31.9	17.0	51.7*	20.9	28.1	-25.3
Cc1ccc2[nH]c3c(c2c1)CN(C(=O)CN1CCN(C(=O)c2ccco2)CC1)CC3	12.6	-10.6	-8.2	15.3	-28.7	/
Cc1cc(Cl)ccc1OCCCC(=O)NNC(=O)c1ccccc1O	-3.0	-6.8	101.5*	29.7	11.4	/
C/C(=N\NC(=O)c1cc2ccccc2cc1O)c1ccc(C)o1	11.9	3.3	61.8*	25.6	-0.9	13.5
O=C(Nc1ccc(F)cc1)c1ccc(S(=O)(=O)N2CCCC2)cc1	21.3	-17.2	-4.9	7.1	18.7	-10.7
CC(NC(=O)/C(C#N)=C/c1ccco1)c1ccccc1 (stereo not given)	6.5	-25.8	3.1	-5.7	-5.4	21.0
Cc1ccccc1NC(=S)NCCC(c1ccccc1)c1ccccc1	22.2	16.6	41.6	25.6	17.6	22.8
SMILES	tim23-1 inh	TIM10 inh	SKKanGAS inh	NLRP3 yeast inh	tim10-1 inh	PfHsp90 set2
FC(F)(F)c1nc(N2CCN(c3ccccc3)CC2)nc2c1CCCCC2	-4.4	-6.2	68.4*	10.2	-7.6	-18.7
COC(=O)c1cc(C(=O)Nc2nc3ccccc3[nH]2)cc([N+](=O)[O-])c1	-7.7	-8.1	63.0*	14.8	-21.3	-10.3
CN(C)N1C(=O)CC(C)(c2ccc([N+](=O)[O-])cc2)C1=O (stereo not given)	3.2	-17.8	4.3	-0.5	-11.6	-35.1
O=C(OCc1ccc(COC(=O)c2ccc(O)cc2)cc1)c1ccc(O)cc1	14.1	11.0	57.7*	18.6	22.5	7.4
COCCN=c1scc(-c2ccco2)n1/N=C/c1ccc(O)c(O)c1O	-13.7	26.3	/	17.6	-5.2	/
CCN(CC(=O)Nc1ccc(C)c(S(=O)(=O)N2CCOCC2)c1)Cc1ccccc1	19.6	15.8	-2.0	16.9	29.1	/
